Measurements published in PubChem BioAssay (NCATS).
“And” between values parts separate entries of the source, which are not always exact repeats. Identical values can stand only once. Inconclusive results are not listed. Where a structure was tested more than once in an assay, its records may differ in their call. The source made the active and inactive calls. Unless noted, the call rests on the fitted dose curve; in most records, active means well fitted curve in the direction sought with a large enough effect; inconclusive means small, poorly fitted or top-dose-only effect, or another doubt; inactive means no such curve, though single readings can be large; an effect the other way counts as inactive or inconclusive.

Experiments:
[1] = target: Cytochrome P450 2C19 (Homo sapiens) (UniProt P33261); assay: qHTS Assay for Inhibitors and Substrates of Cytochrome P450 2C19 (AID 899); further: nearly all actives have a fitted effect of over 60% in size; further: potency means the concentration at half of the fitted maximal effect
Outline: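 5nM enzyme + 10uM Luciferin-H EGE (=KM), 50mM KPO4; cpd pin-transferred, 10 min 37C; NADPH regen, 60 min 37C; stopped w/ luciferin detection reagent, 20 min; luminescence. Normalized to 57uM ketoconazole (AC100).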

[2] = qHTS Assay for Identification of Small Molecule Antagonists for Thrombopoietin (TPO) Signaling Pathway (AID 918); conditions: TPO-dependent cell signaling reporter, antagonist mode; further: potency means the concentration at half of the fitted maximal effect; nearly all actives have a fitted effect of over 60% in size
Outline: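 Inhibition read as reduced luciferase luminescence after 24 h at 37 C in IL-3-deprived Ba/F3 cells carrying human TPO receptor and GPIIb-promoter reporter, stimulated with 26 pM TPO (final, its EC50) alongside compound.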

[3] = target: Muscarinic acetylcholine receptor M1 (Rattus norvegicus) (UniProt P08482); assay: qHTS Assay for Antagonists of Acetylcholine Muscarinic M1 Receptor: Kinetic Measurement of Intracellular Calcium Response (AID 943);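 further: Fluo-4 calcium signal as peak divided by basal fluorescence over 4 min; series mostly up to about 35 µM; nearly all actives have a fitted effect of over 75% in size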
Outline: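 Antagonism measured as reduction of carbachol-evoked (EC80, 100 nM final) calcium flux in rat M1-CHO cells after 10 min compound exposure. Fluo-4 signal read kinetically; ratio of maximal to basal fluorescence.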

[4] = target: Muscarinic acetylcholine receptor M1 (Rattus norvegicus) (UniProt P08482); assay: qHTS Assay for Antagonists of Acetylcholine Muscarinic M1 Receptor: Measurement of IP-One Response (AID 944); further: nearly all actives have a fitted effect of over 75% in size
Outline: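 IP1 accumulation measured via TR-FRET between d2-IP1 and Eu-cryptate anti-IP1 antibody after carbachol (200 nM, EC80) stimulation for 30 min; rat M1-transfected CHO cells received compound 10 min before agonist.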

[5] = target: Pyruvate kinase (Leishmania mexicana) (UniProt Q27686); assay: qHTS Validation Assay for Inhibitors of Leishmania Mexicana Pyruvate Kinase (AID 945);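 further: 0% = DMSO only neutral control wells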
Outline: (§1)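 Mutant LmPYK (E451W), 0.2 nM, plus 0.5 mM PEP and 0.1 mM ADP in 50 mM imidazole pH 7.2 containing 0.01% Tween 20 and 0.05% BSA. Incubated 1 h at room temperature; luminescence via PKLight, normalized to DMSO.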

[6] = target: Pyruvate kinase PKM (Homo sapiens) (UniProt P14618); assay: qHTS Assay for Activators of Human Muscle Pyruvate Kinase (AID 954; active means well fitted curve in the direction sought with a large enough effect, not every such curve was filed as active;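 further: 0% = uninhibited enzyme and -100% = no enzyme or full thiadiazolimine inhibition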)
Outline: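 PKM2, human, >95% pure, 0.1 nM; PEP 0.5 mM (Km), ADP 0.1 mM; 50 mM imidazole pH 7.2, 50 mM KCl, 0.01% Tween 20, 0.05% BSA; 1 h RT; luciferase luminescence readout.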

[7] = Confirmation and Secondary Assay for Modulators of Hemoglobin Beta Chain Splicing at IVS2 654 locus (AID 910);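 further: HeLa cells stably carrying EGFP split by mutant beta-globin IVS2-654 intron; per-well total GFP intensity by laser scanning cytometry after 2-day treatment; % of control where 0% means no effect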
Outline: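 Readout: per-well total peak green fluorescence (488 nm ex, 500–520 nm em) from objects 5–250 µm, reflecting correct splicing of an EGFP-654 reporter. Compounds were applied for 2 days at 37 °C to overnight-plated HeLa EGFP-654 cells; controls were DMSO and 500 nM IVS2-654 PNA.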

[8] = qHTS Assay for Identification of Small Molecule Agonists for Hypoxia Response Element Signaling Pathway (AID 914; active means well fitted activation curve with a large enough effect in the signal ratio, with a control signal flat, not every such curve was filed as active; the % refers to the signal ratio; further: % of control where 0% means no effect); conditions: ME-180 (cervical carcinoma) HRE-bla reporter, beta-lactamase ratio, CoCl2, 17 h; activation: stronger effect = higher value
Outline: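 Reporter activity (beta-lactamase, CCF4 460nm/530nm ratio) in HRE-bla ME-180 cells is recorded after 17 h compound exposure with EC50 CoCl2 at 37 degrees Celsius. AC50 values come from titration data.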

[9] = qHTS Assay for Identification of Small Molecule Agonists for Thrombopoietin (TPO) Signaling Pathway (AID 917); further: potency means the concentration at half of the fitted maximal effect
Outline: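 Ba/F3 (mouse) + hTPO receptor + GpIIb-promoter luciferase; IL-3 withdrawn overnight; compound + 26 pM TPO (EC50), 24 hrs, 37 C, 5% CO2; Steadylite luminescence, 10 min RT.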

[10] = Confirmation and Secondary Assay for Modulators of Hemoglobin Beta Chain Splicing at IVS2 705 locus (AID 930);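 further: HeLa cells stably expressing the EGFP-705 splicing reporter; GFP fluorescence per well restored by corrected splicing of the IVS2-705 intron in EGFP; series mostly up to about 46 µM; % of control where 0% means no effect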
Outline: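 Stable HeLa line with EGFP disrupted by mutant beta-globin intron 2 (705). Overnight attachment, then 2 days of compound at 37C, 5% CO2. Signal: peak GFP intensity summed over objects 5-250 µm.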

[11] = target: Pyruvate kinase (Leishmania mexicana) (UniProt Q27686); assay: qHTS Validation Assay for Activators of Leishmania Mexicana Pyruvate Kinase (AID 959)
Outline: as §1

Sequence of Cytochrome P450 2C19 (Homo sapiens) (P33261 whole entry, looked up): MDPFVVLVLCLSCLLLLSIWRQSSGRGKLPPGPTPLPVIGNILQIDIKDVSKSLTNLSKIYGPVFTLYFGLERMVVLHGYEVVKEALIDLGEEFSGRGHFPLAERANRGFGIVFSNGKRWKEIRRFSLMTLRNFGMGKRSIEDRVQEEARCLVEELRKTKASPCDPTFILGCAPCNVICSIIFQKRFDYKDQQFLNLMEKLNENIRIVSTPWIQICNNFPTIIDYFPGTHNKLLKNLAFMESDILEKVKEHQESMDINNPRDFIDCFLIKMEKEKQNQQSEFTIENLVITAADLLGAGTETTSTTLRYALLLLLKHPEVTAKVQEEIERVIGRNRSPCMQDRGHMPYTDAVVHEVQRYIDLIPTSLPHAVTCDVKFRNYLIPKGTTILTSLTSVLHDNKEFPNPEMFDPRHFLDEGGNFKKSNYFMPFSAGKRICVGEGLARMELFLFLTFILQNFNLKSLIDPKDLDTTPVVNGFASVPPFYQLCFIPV
Sequence of Pyruvate kinase PKM (Homo sapiens) (P14618 whole entry, looked up): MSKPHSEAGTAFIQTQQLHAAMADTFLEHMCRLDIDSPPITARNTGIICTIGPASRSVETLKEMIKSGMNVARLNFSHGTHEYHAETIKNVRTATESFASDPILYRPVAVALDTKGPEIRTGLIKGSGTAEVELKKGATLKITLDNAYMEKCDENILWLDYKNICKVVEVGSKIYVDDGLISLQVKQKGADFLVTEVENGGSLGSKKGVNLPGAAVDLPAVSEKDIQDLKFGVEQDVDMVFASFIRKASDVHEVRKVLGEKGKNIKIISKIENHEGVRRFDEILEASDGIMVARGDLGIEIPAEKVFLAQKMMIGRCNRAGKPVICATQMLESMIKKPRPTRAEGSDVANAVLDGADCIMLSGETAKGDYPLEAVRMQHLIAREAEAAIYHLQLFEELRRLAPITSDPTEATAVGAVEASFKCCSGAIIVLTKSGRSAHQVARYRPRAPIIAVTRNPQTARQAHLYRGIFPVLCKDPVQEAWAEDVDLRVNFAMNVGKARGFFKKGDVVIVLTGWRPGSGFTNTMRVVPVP
Sequence of Pyruvate kinase (Leishmania mexicana) (Q27686 2-499 E452W): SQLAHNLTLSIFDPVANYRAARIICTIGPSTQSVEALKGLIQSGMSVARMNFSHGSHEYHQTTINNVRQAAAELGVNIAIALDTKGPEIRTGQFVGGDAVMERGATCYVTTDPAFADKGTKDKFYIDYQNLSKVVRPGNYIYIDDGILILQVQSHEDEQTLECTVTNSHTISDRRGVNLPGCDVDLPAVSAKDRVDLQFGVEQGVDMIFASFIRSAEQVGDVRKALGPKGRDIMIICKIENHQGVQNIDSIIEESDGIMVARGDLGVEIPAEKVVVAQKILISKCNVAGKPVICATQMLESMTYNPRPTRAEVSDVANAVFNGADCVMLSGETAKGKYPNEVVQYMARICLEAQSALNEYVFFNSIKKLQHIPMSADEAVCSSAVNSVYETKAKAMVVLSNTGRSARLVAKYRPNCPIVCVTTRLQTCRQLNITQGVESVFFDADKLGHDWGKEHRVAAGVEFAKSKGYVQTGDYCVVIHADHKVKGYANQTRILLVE
Sequence of Muscarinic acetylcholine receptor M1 (Rattus norvegicus) (P08482 whole entry, looked up): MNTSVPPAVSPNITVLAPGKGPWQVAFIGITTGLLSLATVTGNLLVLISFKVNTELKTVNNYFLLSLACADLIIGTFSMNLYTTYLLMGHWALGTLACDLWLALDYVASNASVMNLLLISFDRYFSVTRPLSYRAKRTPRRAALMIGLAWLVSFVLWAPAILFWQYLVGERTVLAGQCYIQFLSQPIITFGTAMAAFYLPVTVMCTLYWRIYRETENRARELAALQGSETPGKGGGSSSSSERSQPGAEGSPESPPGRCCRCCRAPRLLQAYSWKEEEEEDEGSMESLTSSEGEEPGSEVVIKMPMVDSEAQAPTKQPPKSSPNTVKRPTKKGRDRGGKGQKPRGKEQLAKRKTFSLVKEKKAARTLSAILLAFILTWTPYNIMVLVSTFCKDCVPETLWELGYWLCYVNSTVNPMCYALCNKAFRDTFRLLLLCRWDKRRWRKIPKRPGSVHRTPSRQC

O=C(N[C@@H](Cc1ccccc1)C(=O)CCl)OCc1ccccc1
active: Potency [1] 5.01 µM | Potency [2] 2.51 µM
inactive: Potency [3] | Potency [4] | Potency [5] | outcome [6]

O=C(c1ccc2c(c1)OCCO2)N1CCCCC1
inactive: Potency [1]

Cn1c(=O)c2[nH]c(C3CCCC3)nc2n(C)c1=O
inactive: Potency [7] | activation [8] -4.29% | Potency [9] | outcome [10] | Potency [3] | Potency [4] | Potency [5] | outcome [6]

O=C1Cc2c([nH]c3ccc(Br)cc23)-c2ccccc2N1
active: Potency [9] 0.158 µM
inactive: Potency [1] | Potency [3] | outcome [6] | Potency [11]

COCc1nc2c([nH]1)c(=O)n(C)c(=O)n2CC(C)C
inactive: Potency [1] | Potency [9] | Potency [3] | Potency [4] | Potency [5] | outcome [6]

O=C(O)c1ccccc1Nc1cccc(OCc2ccc3ccccc3n2)c1
inactive: Potency [3] | Potency [4] | Potency [5] | outcome [6]
inactive and 5.01 µM (active): Potency [1]

CC(=O)N[C@@H](Cc1c[nH]c2ccccc12)C(=O)OCc1cc(C(F)(F)F)cc(C(F)(F)F)c1
inactive: Potency [3] | Potency [4] | Potency [5] | outcome [6]
active: Potency [1] 7.94 µM

Oc1cc(O)c2c(c1)O[C@H](c1ccc(O)c(O)c1)[C@@H](O)C2
inactive: Potency [1]

C[C@H](NC(=O)/C(C#N)=C/c1ccc(O)c(O)c1)c1ccccc1
inactive: Potency [1] | Potency [3] | Potency [4] | Potency [5] | outcome [6]

CCn1c(=O)[nH]c2cc(Cl)c(Cl)cc21
inactive: Potency [1] | Potency [9] | Potency [3] | Potency [4] | Potency [5] | outcome [6]

CC(C)Cn1c(=O)n(C)c(=O)c2[nH]cnc21
inactive: Potency [7] | Potency [9] | outcome [10] | Potency [3] | Potency [4] | Potency [5] | outcome [6]
